This note sets out measurements from PubChem BioAssay (NCI).

The nature of assay [1]: NCI Yeast Anticancer Drug Screen. Data for the rad50 strain (AID 155).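 Also: 0% = growth of vehicle-only cultures of the same strain.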 Conditions: S. cerevisiae rad50 strain growth inhibition, hits give high values. The essentials: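 DNA repair mutant yeast, compound exposure, growth read-out; inhibition is taken relative to vehicle.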
Assay [2] in a line: NCI Yeast Anticancer Drug Screen. Data for the mec2-1 strain (AID 157). Conditions: S. cerevisiae mec2-1 strain, hits give high values. Put shortly: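 Compounds were applied to mec2-1 yeast cells. Their growth was then compared with that of vehicle-treated cultures to give growth inhibition.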
The nature of assay [3]: NCI Yeast Anticancer Drug Screen. Data for the sgs1 mgt1 strain (AID 161).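 Also: 0% = growth of cultures given vehicle only.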 Particulars: S. cerevisiae sgs1 mgt1 strain, hits give high values. Put shortly:
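Percent growth inhibition was derived by comparing compound-exposed mutant yeast with vehicle-exposed cultures. The strain carries alterations in DNA damage repair.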

Assay [4] in a line: NCI Yeast Anticancer Drug Screen. Data for the cln2 rad14 strain (AID 165).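 Also: 0% = growth equal to vehicle treated cultures.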 Conditions: S. cerevisiae cln2 rad14 strain, hits give high values. Put shortly: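 Strain: cln2 rad14 yeast, altered in cell cycle control and DNA damage repair. Read-out: growth inhibition vs vehicle.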
Assay [5] can be described thus: NCI Yeast Anticancer Drug Screen. Data for the bub3 strain (AID 167). Conditions: S. cerevisiae bub3 mutant strain, hits give high values. The essentials: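 In this screen, a yeast mutant lacking normal mitotic checkpoint function is challenged with compound. Relative growth versus vehicle gives the inhibition value.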
Assay [6] in a line: NCI Yeast Anticancer Drug Screen. Data for the mlh1 rad18 strain (AID 175). Conditions: S. cerevisiae mlh1 rad18 strain growth inhibition, hits give high values. The essentials: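 A repair-deficient yeast strain is exposed to test compound, and growth is scored relative to vehicle-treated controls.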
The mark [7] stands for this setting: at 5.0 µM (retest, dose inferred, filed as 0.5).
The mark [8] stands for this setting: at 50.0 µM (retest, dose inferred, filed as 5.0).

This is part of a sample that, as a whole, favours compounds with a hit. Of some 79,000 tested, about 15% had one in any assay. Values without a mark were called inactive. Active and inactive are the calls of the source. Rule as the data show it: active = growth inhibition above about 70%; inactive = the rest.

As to `CC(=O)C1(C(C)=O)C2=C(C(=O)C(Cl)=C(Cl)C2=O)N2C=CC=CC21` (stereo not given), the growth inhibition in assay [1] (setting [7]) is 85% (active); in assay [1] (setting [8]), 95% (active); in assay [1] (at 50.0 µM), 98.3% (active); in assay [2] (setting [7]), 81% (active); in assay [2] (setting [8]), 97% (active); in assay [2] (at 50.0 µM) it was 98.5% (active). Also, the growth inhibition in assay [3] (setting [7]) was 78% (active); in assay [3] (setting [8]), 97% (active); in assay [3] (at 50.0 µM) it was 98.3% (active); in assay [4] (setting [7]), 40%; in assay [4] (setting [8]), 95% (active); in assay [4] (at 50.0 µM), 96.8% (active). Also, the growth inhibition in assay [5] (setting [7]) was 91% (active); in assay [5] (setting [8]) it was 97% (active); in assay [5] (at 50.0 µM), 98.3% (active); in assay [6] (setting [7]), 92% (active); in assay [6] (setting [8]) it was 96% (active); in assay [6] (at 50.0 µM) it was 98.2% (active).
`CC(C)(Cl)C(Cl)CC/C(CBr)=C(\Cl)CCl` (stereo not given): the growth inhibition in assay [1] (setting [7]) was 28%; in assay [1] (setting [8]), 98% (active); in assay [1] (at 50.0 µM) it was 86.7% (active); in assay [2] (setting [7]), 19%; in assay [2] (setting [8]), 98% (active); in assay [2] (at 50.0 µM), 89.9% (active). For the same molecule, the growth inhibition was 14% in assay [3] (setting [7]); 100% (active) in assay [3] (setting [8]); 91.5% (active) in assay [3] (at 50.0 µM); 26% in assay [4] (setting [7]); 98% (active) in assay [4] (setting [8]); 88.2% (active) in assay [4] (at 50.0 µM). Besides, the growth inhibition in assay [5] (setting [7]) was 27%; in assay [5] (setting [8]), 100% (active); in assay [5] (at 50.0 µM) it was 88.2% (active); in assay [6] (setting [7]), 21%; in assay [6] (setting [8]), 98% (active); in assay [6] (at 50.0 µM) it was 1.35%.
For the molecule `COc1ccccc1C(c1cc2c(cc1O)OCO2)N1CCOCC1` (stereo not given), the growth inhibition in assay [1] (setting [7]) was -15%; in assay [1] (setting [8]) it was 97% (active); in assay [1] (at 50.0 µM) it was 99% (active); in assay [2] (setting [7]), -20%; in assay [2] (setting [8]) it was 98% (active); in assay [2] (at 50.0 µM), 98.6% (active). The growth inhibition in assay [3] (setting [7]) was -8%; in assay [3] (setting [8]), 98% (active); in assay [3] (at 50.0 µM), 85.3% (active); in assay [4] (setting [7]), -12%; in assay [4] (setting [8]), 51%; in assay [4] (at 50.0 µM), 77.4% (active). In addition, the growth inhibition in assay [5] (setting [7]) is 15%; in assay [5] (setting [8]), 99% (active); in assay [5] (at 50.0 µM) it was 31.9%; in assay [6] (setting [7]), 6%; in assay [6] (setting [8]), 98% (active); in assay [6] (at 50.0 µM), 42.4%.
In the case of `O=C1NC(=S)S/C1=C\c1cc(Cl)ccc1O`, the growth inhibition in assay [1] (setting [7]) was 4%; in assay [1] (setting [8]), -7%; in assay [1] (at 50.0 µM), 2.85%; in assay [2] (setting [7]) it was -4%; in assay [2] (setting [8]) it was -6%; in assay [2] (at 50.0 µM), 15.7%. Further, the growth inhibition was -1% in assay [3] (setting [7]); 4% in assay [3] (setting [8]); 60.5% in assay [3] (at 50.0 µM); -7% in assay [4] (setting [7]); -18% in assay [4] (setting [8]); -22.4% in assay [4] (at 50.0 µM). The growth inhibition was -7% in assay [5] (setting [7]); -14% in assay [5] (setting [8]); -4.2% in assay [5] (at 50.0 µM); -5% in assay [6] (setting [7]); -6% in assay [6] (setting [8]); 3.05% in assay [6] (at 50.0 µM).
As for `O=C(Sc1ccccc1)C1OC12CCCCC2` (stereo not given), the growth inhibition in assay [1] (setting [7]) is -160%; in assay [1] (setting [8]), -116%; in assay [1] (at 50.0 µM) it was 50.5%; in assay [2] (setting [7]), -48%; in assay [2] (setting [8]) it was -44%; in assay [2] (at 50.0 µM), 31.2%. Moreover, the growth inhibition in assay [3] (setting [7]) was -68%; in assay [3] (setting [8]), -47%; in assay [3] (at 50.0 µM), 63.8%; in assay [4] (setting [7]), -62%; in assay [4] (setting [8]), -75%; in assay [4] (at 50.0 µM), -8.05%. The growth inhibition in assay [5] (setting [7]) is -65%; in assay [5] (setting [8]), -57%; in assay [5] (at 50.0 µM), 8.8%; in assay [6] (setting [7]) it was -122%; in assay [6] (setting [8]) it was -90%; in assay [6] (at 50.0 µM), 50.1%.
`O=C(c1ccc(Cl)cc1)C1OC12C(=O)Nc1c(Cl)cc(Cl)cc12` (stereo not given): the growth inhibition is 1% in assay [1] (setting [7]); 99% (active) in assay [1] (setting [8]); 99.2% (active) in assay [1] (at 50.0 µM); 3% in assay [2] (setting [7]); 99% (active) in assay [2] (setting [8]); 99.2% (active) in assay [2] (at 50.0 µM). Further, the growth inhibition in assay [3] (setting [7]) was 22%; in assay [3] (setting [8]) it was 99% (active); in assay [3] (at 50.0 µM) it was 99.2% (active); in assay [4] (setting [7]) it was 5%; in assay [4] (setting [8]), 99% (active); in assay [4] (at 50.0 µM), 99.1% (active). Moreover, the growth inhibition in assay [5] (setting [7]) was -1%; in assay [5] (setting [8]), 99% (active); in assay [5] (at 50.0 µM), 99.2% (active); in assay [6] (setting [7]), 4%; in assay [6] (setting [8]), 99% (active); in assay [6] (at 50.0 µM) it was 98.5% (active).
As for `CCCCCN(CCCCC)CCNc1ccc(C)c2sc3ccccc3c(=O)c12`, the growth inhibition in assay [1] (setting [7]) was 2%; in assay [1] (setting [8]) it was 96% (active); in assay [1] (at 50.0 µM), 98.6% (active); in assay [2] (setting [7]) it was 7%; in assay [2] (setting [8]), 97% (active); in assay [2] (at 50.0 µM), 97.3% (active). For the same molecule, the growth inhibition was 17% in assay [3] (setting [7]); 97% (active) in assay [3] (setting [8]); 98.2% (active) in assay [3] (at 50.0 µM); 5% in assay [4] (setting [7]); 93% (active) in assay [4] (setting [8]); 95.7% (active) in assay [4] (at 50.0 µM). For the same molecule, the growth inhibition in assay [5] (setting [7]) is 7%; in assay [5] (setting [8]) it was 97% (active); in assay [5] (at 50.0 µM) it was 96.8% (active); in assay [6] (setting [7]) it was 9%; in assay [6] (setting [8]), 97% (active); in assay [6] (at 50.0 µM), 97% (active).
With `O=C1c2ccccc2C(=O)c2c1ccc(C(=O)O)c2-c1ccc2ccccc2c1`, the growth inhibition in assay [1] (setting [7]) was 5%; in assay [1] (setting [8]), 97% (active); in assay [1] (at 50.0 µM), 97.3% (active); in assay [2] (setting [7]) it was 26%; in assay [2] (setting [8]), 98% (active); in assay [2] (at 50.0 µM), 97.8% (active). Also, the growth inhibition in assay [3] (setting [7]) was 11%; in assay [3] (setting [8]), 98% (active); in assay [3] (at 50.0 µM), 97.5% (active); in assay [4] (setting [7]) it was 13%; in assay [4] (setting [8]), 96% (active); in assay [4] (at 50.0 µM), 97.3% (active). For the same molecule, the growth inhibition is -3% in assay [5] (setting [7]); 98% (active) in assay [5] (setting [8]); 96.2% (active) in assay [5] (at 50.0 µM); 8% in assay [6] (setting [7]); 98% (active) in assay [6] (setting [8]); 97.2% (active) in assay [6] (at 50.0 µM).
As for `COc1ccc(OC)c2c(=S)c3ccccc3[nH]c12`, the growth inhibition in assay [1] (setting [7]) is -1%; in assay [1] (setting [8]) it was 75% (active); in assay [1] (at 50.0 µM), 85.3% (active); in assay [2] (setting [7]) it was 0%; in assay [2] (setting [8]) it was 44%; in assay [2] (at 50.0 µM), 26.2%. The growth inhibition in assay [3] (setting [7]) was -5%; in assay [3] (setting [8]), 43%; in assay [3] (at 50.0 µM) it was 60.6%; in assay [4] (setting [7]) it was -5%; in assay [4] (setting [8]) it was -5%; in assay [4] (at 50.0 µM) it was 40.6%. For the same molecule, the growth inhibition in assay [5] (setting [7]) was -6%; in assay [5] (setting [8]), 37%; in assay [5] (at 50.0 µM), 60.2%; in assay [6] (setting [7]) it was -5%; in assay [6] (setting [8]), 65%; in assay [6] (at 50.0 µM), 91.1% (active).
Turning to `O=C(Nc1ccc(C2=NCCN2)cc1)c1cc(C(=O)Nc2ccc(C3=NCCN3)cc2)cc(C(=O)Nc2ccc(C3=NCCN3)cc2)c1`, the growth inhibition is 37% in assay [1] (setting [7]); 96% (active) in assay [1] (setting [8]); 99% (active) in assay [1] (at 50.0 µM); 5% in assay [2] (setting [7]); 94% (active) in assay [2] (setting [8]); 99% (active) in assay [2] (at 50.0 µM). Also, the growth inhibition in assay [3] (setting [7]) is 16%; in assay [3] (setting [8]) it was 95% (active); in assay [3] (at 50.0 µM), 98.8% (active); in assay [4] (setting [7]) it was 13%; in assay [4] (setting [8]), 62%; in assay [4] (at 50.0 µM) it was 90.1% (active). In addition, the growth inhibition in assay [5] (setting [7]) is 23%; in assay [5] (setting [8]) it was 99% (active); in assay [5] (at 50.0 µM), 98.8% (active); in assay [6] (setting [7]), 25%; in assay [6] (setting [8]), 98% (active); in assay [6] (at 50.0 µM), 99% (active).
